# Only some compounds are listed: those with a hit (about 4% of all), similar ones and a draw of the others.
# HIF-2a inh = inhibitors of HIF-2a | 786-0 RCC cells HIF-2a reporter, luciferase luminescence, overnight | inhibition, % at 18.8 µM | 0.72% of 360,000 active | AID 624352;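 active = inhibition of the luminescence signal of 40% or more relative to plate controls, in a single-dose primary screen at 18.75 µM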
# TROY signal inh = blocks TROY-dependent signaling in reporter cells; Q293 LMP1-TROYcd NF-kB luciferase reporter, 4 h; inhibition, % at 10 µM; 0.98% of 360,000 active;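 active = compounds whose plate-normalised and pattern-corrected inhibition of the luciferase reporter signal at the single screening dose is 50% or more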
# TWEAK Fn14 block = TWEAK-Fn14 signaling inhibition; TWEAK-stimulated Fn14 reporter cells, luciferase luminescence, 8 h; AID 1159606; 2% of 360,000 active; inhibition, % at 10 µM; in the data active = inhibition above about 50%
# KKLEB cytotox = counter-screen for CF NF-kB inhibitors: cytotoxicity; KKLEB CF airway cells viability, ATPlite luminescence, overnight; stronger effect = lower value; cells stimulated with P. aeruginosa culture filtrate; activity change (cytotoxicity), % at 5 µM; AID 602141; 0.36% of 360,000 active;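 active = corrected activity change at or below -50% at 5 µM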
# Peg3 promoter = reduces Peg3 promoter-driven luciferase expression in HeLa; inhibition, % at 20 µM; HeLa PEG-Prom luciferase reporter, luminescence, overnight; 1.7% of 360,000 active; AID 588405;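 active = inhibition of at least 50% at 20 µM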
# CF NFkB block = blocks PAF-induced NF-kB reporter in cystic fibrosis cells; KKLEB NF-kB-GFP reporter, GFP fluorescence overnight; inhibition, % at 5 µM; 0.86% of 360,000 active; AID 588850;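 active = at least 50% inhibition at 5 µM, scaled per plate between neutral and stimulator controls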;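 also: PAF is a Pseudomonas aeruginosa culture filtrate used as stimulus; plate controls were PAF-stimulated DMSO wells for no effect and unstimulated DMSO wells for full effect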
# * marks the source's active call; other numbers are inactive results; . = no result given.
SMILES,HIF-2a inh,TROY signal inh,TWEAK Fn14 block,KKLEB cytotox,Peg3 promoter,CF NFkB block
CCN(CC)C(=O)c1nc[nH]c1C(=O)N1CCC(C)CC1,-12.8,-10.7,-2.4,8.7,-8.0,10.1
O=C1COc2ccc(S(=O)(=O)N3CCN(c4ccccc4F)CC3)cc2N1,10.5,6.9,5.2,-2.5,18.6,-12.9
CCCCn1c(N)c(N(CC(C)C)C(=O)c2ccc(N3C(=O)CCC3=O)cc2)c(=O)[nH]c1=O,5.6,1.4,0.2,2.2,11.1,-6.6
O=C1C2C3C=CC(O3)C2C(=O)N1Nc1ccccc1 (centres undefined),-2.0,-2.3,2.7,-21.0,-5.2,-25.4
COc1ccc(CC(=O)N/N=C\c2cc(Br)c(O)c(Br)c2)cc1,-18.6,-5.7,-0.9,1.1,1.4,-32.0
O=C(CCNS(=O)(=O)c1cccc2nsnc12)Nc1ccc2c(c1)OCCO2,17.0,3.5,57.7*,-0.1,-14.5,-3.7
CCOC(=O)CSc1nnc(NC(=O)c2ccc3c(c2)OCO3)s1,53.8*,6.1,19.4,23.1,33.1,-8.9
CCOC(=O)c1c(NC(=O)CSc2nnc(-c3ccccc3)o2)sc(C(C)=O)c1C,-18.4,31.8,-6.3,-13.3,-28.6,1.7
Cc1ccccc1N(CC(=O)NCc1ccc2c(c1)OCO2)C(=O)C1CSC(=O)C1 (centres undefined),16.6,4.9,50.3*,5.7,5.9,-15.1
O=C(Nc1ccccc1)c1cc(C2COCCN2C(=O)C2CC2)on1 (centres undefined),-7.4,-12.3,8.0,6.5,-9.8,-7.0
COc1cccc(/C=N/Nc2nccnc2Cl)c1O,-12.0,46.3,65.4*,-0.1,53.4*,-9.2
COC(=O)c1sccc1NC(=O)c1cccc(OC)c1,-14.1,-5.0,10.6,-2.8,12.1,-0.8
O=C(COc1ccccc1Cc1ccccc1)Nc1cccnc1,-2.8,20.5,-4.8,5.3,28.1,14.7
CC(C)c1ccc(CNc2nc(NCC3CC3)nc3ccsc23)cc1,12.3,40.8,39.7,-33.5,53.9*,30.9
Cc1ccc(Cc2c(-c3ccc(Cl)cc3)nc3c(Cl)cc(C(F)(F)F)cn23)cc1,-37.4,24.7,27.7,-2.7,-33.6,17.8
Cc1ccc(N=C2NC(=O)/C(=C/c3cccs3)S2)cc1C,-108.2,-38.8,-7.3,-19.1,-69.3,51.5*
COC(=O)N1C(=O)[C@](c2ccccc2)(C(C)C)N1C(=O)OC,31.6,-5.3,26.0,-1.6,24.3,36.4
CCN(C(=O)CSc1nnc(SC(C)C)s1)C1CCS(=O)(=O)C1 (centres undefined),3.3,0.7,-0.5,-11.0,-2.1,-8.6
O=C(NC(=S)Nc1ccc(S(=O)(=O)N2CCCCC2)cc1)c1cccs1,15.8,-10.4,4.5,0.6,31.5,11.8
CCN(Cc1cc(=O)n2ccsc2n1)c1cccc2ccccc12,6.4,64.2*,96.6*,-15.3,15.7,23.2
COc1ccccc1/C=C/C(C)=O,8.8,-26.1,-2.5,5.5,7.9,-14.2
COc1ccc(/C=C2\SC(=Nc3ccccc3OC)NC2=O)cc1,-51.2,8.1,23.6,-8.3,24.1,56.5*
Cc1ccc(C(=O)NCCSC(C)(C)C)cc1,-53.4,16.2,52.5*,2.3,-100.5,10.4
COc1cccc(NC(=O)Nc2nc(SC(C)(C)C)ns2)c1,-237.7,40.6,76.5*,-7.6,-105.8,40.7
COc1ccccc1N(C)S(=O)(=O)c1ccc(C(=O)Nc2ccc(C)cc2C)cc1,6.2,10.3,4.7,11.4,19.8,-16.6
SMILES,HIF-2a inh,TROY signal inh,TWEAK Fn14 block,KKLEB cytotox,Peg3 promoter,CF NFkB block
O=C(N/N=C1\CCc2ccccc21)c1ccc(O)cc1,-218.7,-59.9,50.5*,-3.5,-179.9,2.2
CCOC(=O)C1CCN(C(=O)c2c(C)oc3c2C(=O)c2ccccc2C3=O)CC1,14.9,5.5,14.6,-7.0,15.7,62.2*
COc1cccc(C=NNC(=O)C(C)SC(C)C(=O)NN=Cc2cccc(OC)c2)c1 (centres undefined),2.8,-4.3,-3.9,-4.7,6.4,4.8
O=C(Nc1ccccc1Br)C1CC(=O)N(c2ccc3c(c2)OCCO3)C1 (centres undefined),-10.3,12.2,5.4,12.1,3.1,7.1
CCOc1ccccc1OCCn1ncc2ccc(OC)c(OC)c2c1=O,-28.2,-5.5,-25.8,-3.5,-10.5,-3.6
Cc1ccc(CNc2ccc3c(c2)ncn3C(C)(C)C)cc1,-249.0,62.8*,8.5,-12.2,-259.2,16.1
COC(=O)c1cccc(NC(=O)/C=C/c2ccc([N+](=O)[O-])cc2)c1,-36.4,0.1,3.7,-26.7,-115.9,-7.1
C[C@@H]1CN([C@@H](C)CO)C(=O)c2cc(Br)cnc2O[C@H]1CN(C)C(=O)Nc1ccc(F)cc1,12.0,1.3,7.5,11.7,-7.8,6.8
O=C(O)C1CCCCC1C(=O)N1CC=C(c2ccccc2)CC1 (centres undefined),26.7,67.9*,79.7*,-0.5,-25.0,8.5
Cc1ccc(CNc2ccccc2C(=O)O)s1,-60.5,-27.6,2.6,1.1,-26.2,-11.3
CCOC(=O)N1C/C(=C\c2ccccc2)C(=O)/C(=C/c2ccccc2)C1,94.6*,73.7*,0.1,-10.4,112.0*,88.7*
CCCCCn1c(N2CCC(Cc3ccccc3)CC2)nc2c1c(=O)[nH]c(=O)n2C,-59.6,48.1,40.9,-7.8,64.2*,20.8
NC(=O)c1ccsc1NC(=O)CN1CCN(S(=O)(=O)c2ccccc2C(F)(F)F)CC1,11.7,50.4*,28.5,-10.8,61.0*,13.0
O=C1CC(NNc2nc3ccccc3s2)C(=O)N1c1ccc(F)cc1 (centres undefined),11.8,69.4*,16.1,-2.1,4.2,6.8
COC(CNC(=O)C(=O)NCC1CCCN1S(=O)(=O)c1cccs1)OC (centres undefined),-2.4,-42.8,-4.7,0.6,-8.7,-6.1
O=C(NNC(=O)c1cc(-c2ccccc2)nc2ccccc12)Nc1cccc(Cl)c1,-1.9,69.1*,39.3,-8.7,48.3,-25.3
CN1CCN(C2CCN(c3ccc(Nc4nnc(Cl)c(Nc5ccccc5S(C)(=O)=O)n4)c(OC(CF)CF)c3)CC2)CC1,4.8,-7.2,-19.5,12.7,10.7,-20.6
CCOC(=O)c1ccc(NC(=O)CSc2nc(C)cc(=O)[nH]2)cc1,17.5,-3.1,2.7,-1.0,12.8,2.6
O=C(NCC1CCCCC1)C1(CC2CC(c3cccc(Br)c3)=NO2)CCNCC1 (centres undefined),-29.9,-14.4,-45.2,-9.1,99.1*,2.2
Cc1cc2ccccn2c1C(=O)c1ccc([N+](=O)[O-])o1,37.6,-16.9,40.8,-21.4,98.9*,30.0

# Assay outcomes from PubChem BioAssay.
